We go through three compounds from PubChem BioAssay (EPA / NIEHS).

Activity calls are given as the source filed them. The calls were made as follows: active = hit-call score of the fitted dose curve at least 0.9, where 1 is the maximum; inactive = score below 0.9.

For test [1], the target named is Bile acid receptor (Homo sapiens) (UniProt Q96RI1). Kind of test: ATG_IR1_CIS: Attagene CIS-FACTORIAL HepG2 Assay for human Nuclear Receptor Subfamily 1 Group H Member 4 (NR1H4), IR1 submotif (AID 2282946). The conditions noted are these: IR1 reporter transcription, actives raise or lower the signal. Summed up: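 HepG2 cells transiently transfected with multiplexed cis-element reporter units read endogenous transcription factor activity. After 24 h compound exposure, reporter mRNA was quantified by RT-PCR, fluorescent labelling, HpaI digestion and capillary electrophoresis; bidirectional fitting versus DMSO baseline.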

Test [2] in a line: ATG_GRE_CIS: Attagene CIS-FACTORIAL HepG2 Assay for human Glucocorticoid Response Elements (GRE) (AID 2282947). The conditions noted are these: HepG2 GRE cis-reporter, Attagene multiplex mRNA; actives raise or lower the signal. Summed up: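 Reporter transcripts read by RT-PCR with capillary electrophoresis fluorescence after a 24 h chemical exposure of HepG2 cells transiently transfected with multiple cis-element reporter units. Gain or loss fitted against DMSO.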

Test [3] in a line: ATG_ISRE_CIS: Attagene CIS-FACTORIAL HepG2 Assay for human Interferon Regulatory Factor 1 (IRF1) binding to an Interferon-Stimulated Response Element (ISRE) (AID 2282948). The conditions noted are these: HepG2 ISRE cis-reporter (Attagene), mRNA transcription readout; actives raise or lower the signal. Summed up:
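Read-out: fluorescent RT-PCR products resolved by capillary electrophoresis, reporting endogenous transcription factor activity via ISRE-driven reporter mRNA in transfected HepG2 cells dosed for 24 h; gain or loss fitted relative to DMSO.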

Test [4] can be described thus: ATG_M_32_CIS: Attagene CIS-FACTORIAL HepG2 Assay for M32 Transcription Factor (Internal Marker) (AID 2282949).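 Also: background control marker of the multiplexed CIS panel rather than a real target.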 The conditions noted are these: HepG2 Attagene cis-factorial M32 reporter, mRNA; actives raise or lower the signal. Summed up: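 HepG2 human liver cells transiently transfected with cis-promoter-driven multiple reporter transcription units, dosed 24 h. Reporter mRNA quantified by RT-PCR, FAM-labelled primer extension, HpaI digest and capillary electrophoresis; bidirectional fit versus DMSO baseline.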

Test [5] is described as follows: ATG_M_06_CIS: Attagene CIS-FACTORIAL HepG2 Assay for M06 Transcription Factor (Internal Marker) (AID 2282950). The conditions noted are these: HepG2 Attagene CIS-FACTORIAL M06 internal marker reporter; actives raise or lower the signal. The procedure, abridged: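 Fluorescence-labelled RT-PCR products from cis-promoter reporter units, cut with HpaI and resolved by capillary electrophoresis, give the signal. Cells are human HepG2, dosed for 24 h. Serves as background control, fitted relative to DMSO.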

The target of test [6] is Hypoxia-inducible factor 1-alpha (Homo sapiens) (UniProt Q16665). As to the kind of experiment: ATG_HIF1a_CIS: Attagene CIS-FACTORIAL HepG2 Assay for human Hypoxia Inducible Factor 1 (HIF1A) (AID 2282951). The conditions noted are these: HepG2 Attagene cis-factorial HIF1a reporter transcription; actives raise or lower the signal. Summed up:
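HepG2 cells transiently transfected with multiplexed cis-promoter reporter units; reporter mRNA read 24 h after dosing by RT-PCR, 6-FAM primer-extension labelling, HpaI digestion and capillary electrophoresis. Bidirectional fit versus DMSO baseline.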

In test [7] the target is Hepatocyte nuclear factor 6 (Homo sapiens) (UniProt Q9UBC0). Kind of test: ATG_HNF6_CIS: Attagene CIS-FACTORIAL HepG2 Assay for human Hepatocyte Nuclear Factor 6 (HNF6) (AID 2282952). The conditions noted are these: HepG2 Attagene cis-factorial HNF6 reporter transcription; actives raise or lower the signal. The procedure, abridged:
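Readout: fluorescent reporter-transcript fragments resolved by capillary electrophoresis after RT-PCR, reflecting endogenous factor activity in transfected HepG2. Exposure 24 h. Gain or loss of signal fitted bidirectionally against DMSO.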

In test [8] the target is Heat shock factor protein 1 (Homo sapiens) (UniProt Q00613). Kind of test: ATG_HSE_CIS: Attagene CIS-FACTORIAL HepG2 Assay for human Heat Shock Transcription Factor 1 (HSE) (AID 2282953). The conditions noted are these: HepG2 HSE cis-reporter, Attagene RNA transcription; actives raise or lower the signal. Summed up:
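After a 24 h incubation with test chemical, transfected HepG2 cells were harvested for RNA; reporter transcripts were measured by RT-PCR and capillary electrophoresis. Values reflect gain or loss of signal relative to DMSO.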

Test [9] can be described thus: ATG_MRE_CIS: Attagene CIS-FACTORIAL HepG2 Assay for human Metal Responsive Element (MRE) (AID 2282954). The conditions noted are these: HepG2 MRE cis-reporter transcription, Attagene multiplex; actives raise or lower the signal. The procedure, abridged:
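Endogenous MRE-dependent transcription read as reporter mRNA in transiently transfected human HepG2 cells at 24 h. RNA reverse-transcribed, PCR-amplified, labelled and resolved by capillary electrophoresis; gain or loss relative to DMSO.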

Test [10] can be described thus: ATG_PBREM_CIS: Attagene CIS-FACTORIAL HepG2 Assay for human Phenobarbital-responsive Enhancer Module (PBREM) (AID 2282955). The conditions noted are these: HepG2 PBREM cis-reporter, Attagene multiplexed transcription; actives raise or lower the signal. The procedure, abridged: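 HepG2 cells transiently transfected with multiple cis-regulated reporter transcription units; endogenous factor activity at the PBREM element measured as reporter mRNA 24 h after dosing, via RT-PCR and capillary electrophoresis of fluorescent fragments; bidirectional fitting versus DMSO.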

Test [11] addresses Paired box protein Pax-6 (Homo sapiens) (UniProt P26367). As to the kind of experiment: ATG_Pax6_CIS: Attagene CIS-FACTORIAL HepG2 Assay for human Paired Box 6 (PAX6) (AID 2282956). The conditions noted are these: HepG2 CIS-FACTORIAL PAX6 reporter transcription, RNA readout; actives raise or lower the signal. The procedure, abridged:
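Readout: reporter transcript fluorescence after RT-PCR and capillary electrophoresis. Cells: HepG2, transiently transfected with cis-regulated MRTUs. Exposure 24 h. Gain or loss of signal fitted bidirectionally relative to DMSO.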

A short description of test [12]: ATG_PXRE_CIS: Attagene CIS-FACTORIAL HepG2 Assay for human Pregnane X Receptor Element (PXRE) (AID 2282957). The conditions noted are these: HepG2 Attagene CIS-FACTORIAL PXRE reporter, mRNA; actives raise or lower the signal. Summed up:
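Read-out: fluorescence of reporter-specific RT-PCR products resolved by capillary electrophoresis, fitted bidirectionally relative to DMSO. Human HepG2 liver cells carried transfected cis-promoter reporter units and were exposed to chemicals for 24 h.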

Test [13] in a line: ATG_RORE_CIS: Attagene CIS-FACTORIAL HepG2 Assay for human RAR-related Orphan Receptor Element (RORE) (AID 2282959). The conditions noted are these: HepG2 Attagene cis-factorial RORE reporter, mRNA; actives raise or lower the signal. The procedure, abridged:
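HepG2 cells transiently transfected with multiple cis-element reporter transcription units, exposed to chemical for 24 h. Reporter mRNA quantified by RT-PCR, 6-FAM primer-extension labeling, HpaI digestion and capillary electrophoresis; bidirectional fit versus DMSO baseline.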

Test [14] in a line: ATG_Sox_CIS: Attagene CIS-FACTORIAL HepG2 Assay for human SRY-box transcription factor (SOX) (AID 2282960). The conditions noted are these: HepG2 Attagene cis-factorial SOX reporter, mRNA; actives raise or lower the signal. Summed up:
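HepG2 cells transiently transfected with cis-element-driven multiple reporter transcription units, dosed 24 h; reporter mRNA measured by RT-PCR, FAM labelling, HpaI digestion and capillary electrophoresis. Bidirectional fit versus DMSO baseline.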

The target of test [15] is Transcription factor Sp1 (Homo sapiens) (UniProt P08047). As to the kind of experiment: ATG_Sp1_CIS: Attagene CIS-FACTORIAL HepG2 Assay for human Specificity Protein 1 (Sp1) (AID 2282961). The conditions noted are these: HepG2 Sp1 cis-reporter transcription, actives raise or lower the signal. The procedure, abridged: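 HepG2 cells transiently transfected with multiple reporter transcription units driven by cis-regulatory elements; Sp1-responsive reporter mRNA measured 24 h after dosing by RT-PCR and capillary electrophoresis fluorescence, fitted bidirectionally against DMSO baseline.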

Test [16] can be described thus: ATG_SREBP_CIS: Attagene CIS-FACTORIAL HepG2 Assay for human Sterol Regulatory Element Binding (SREBP) (AID 2282962). The conditions noted are these: HepG2 Attagene cis-factorial SREBP reporter, mRNA; actives raise or lower the signal. The procedure, abridged:
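Readout: fluorescent reporter-transcript peaks resolved by capillary electrophoresis after RT-PCR. Cells were human HepG2 carrying transfected cis-promoter reporter constructs, dosed for 24 h. Gain or loss of signal was fitted against DMSO controls.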

Test [17] addresses Signal transducer and activator of transcription 3 (Homo sapiens) (UniProt P40763). Kind of test: ATG_STAT3_CIS: Attagene CIS-FACTORIAL HepG2 Assay for human Signal Transducer and Activator of Transcription 3 (STAT3) (AID 2282963). The conditions noted are these: HepG2, Attagene cis-factorial STAT3 reporter transcription; actives raise or lower the signal. Summed up: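 Readout is reporter transcript quantified by RT-PCR and capillary electrophoresis, with 6-FAM primer extension and HpaI digestion. Total RNA is taken 24 h after dosing transiently transfected HepG2 carrying cis-regulated reporter units. Bidirectional fit against DMSO.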

Test [18] in a line: ATG_TA_CIS: Attagene CIS-FACTORIAL HepG2 Assay for human TA Basal Promoter (AID 2282964). The conditions noted are these: HepG2 Attagene CIS-factorial TA basal promoter reporter; actives raise or lower the signal. Summed up:
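Multiplexed mRNA reporter assay, HepG2, 24 h. Reporter cDNA amplified, 6-FAM primer-extended, HpaI-cut, CE-sized; DMSO = negative control and baseline.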

Test [19] in a line: ATG_TCF_b_cat_CIS: Attagene CIS-FACTORIAL HepG2 Assay for human T-Cell-Factor with beta-catenin (TCF/b-cat) (AID 2282965). The conditions noted are these: HepG2 TCF/beta-catenin cis-reporter transcription, actives raise or lower the signal. The procedure, abridged:
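Endogenous TCF/LEF activity read as reporter transcript level via RT-PCR and capillary electrophoresis fluorescence in transfected HepG2, 24 h exposure; gain or loss of signal fitted against DMSO controls.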

Test [20] can be described thus: ATG_PPRE_CIS: Attagene CIS-FACTORIAL HepG2 Assay for human Peroxisome Proliferator-activated Response Element (PPRE) (AID 2282958). The conditions noted are these: HepG2 PPRE cis-element reporter, Attagene transcription factor profiling; actives raise or lower the signal. The procedure, abridged:
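HepG2 cells transiently transfected with multiplexed cis-element reporter units measure endogenous transcription factor activity. After 24 h compound exposure, reporter mRNA is quantified by RT-PCR, 6-FAM labeling, HpaI digestion and capillary electrophoresis; bidirectional fits are made against DMSO baseline.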

Sequence of Transcription factor Sp1 (Homo sapiens) (P08047 whole entry, looked up): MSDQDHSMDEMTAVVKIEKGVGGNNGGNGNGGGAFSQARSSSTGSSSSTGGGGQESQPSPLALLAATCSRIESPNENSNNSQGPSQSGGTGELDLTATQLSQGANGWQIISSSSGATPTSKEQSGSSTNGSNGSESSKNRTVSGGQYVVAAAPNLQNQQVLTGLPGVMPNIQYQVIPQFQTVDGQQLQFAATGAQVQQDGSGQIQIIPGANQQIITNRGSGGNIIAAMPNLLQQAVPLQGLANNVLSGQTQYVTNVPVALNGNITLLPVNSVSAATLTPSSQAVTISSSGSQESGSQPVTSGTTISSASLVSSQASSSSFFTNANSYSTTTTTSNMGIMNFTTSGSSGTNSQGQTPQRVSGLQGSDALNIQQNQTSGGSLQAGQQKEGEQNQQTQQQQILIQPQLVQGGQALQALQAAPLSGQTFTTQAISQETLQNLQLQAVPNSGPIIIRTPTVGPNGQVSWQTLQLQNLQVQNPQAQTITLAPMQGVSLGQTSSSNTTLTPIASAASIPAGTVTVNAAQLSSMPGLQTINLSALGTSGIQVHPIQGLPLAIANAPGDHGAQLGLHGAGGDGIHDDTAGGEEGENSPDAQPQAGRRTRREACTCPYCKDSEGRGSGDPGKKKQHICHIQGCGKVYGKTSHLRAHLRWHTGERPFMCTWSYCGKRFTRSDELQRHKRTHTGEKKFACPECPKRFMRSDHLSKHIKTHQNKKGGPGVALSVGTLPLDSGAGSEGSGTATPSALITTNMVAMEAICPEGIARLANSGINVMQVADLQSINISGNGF
Sequence of Hypoxia-inducible factor 1-alpha (Homo sapiens) (Q16665 whole entry, looked up): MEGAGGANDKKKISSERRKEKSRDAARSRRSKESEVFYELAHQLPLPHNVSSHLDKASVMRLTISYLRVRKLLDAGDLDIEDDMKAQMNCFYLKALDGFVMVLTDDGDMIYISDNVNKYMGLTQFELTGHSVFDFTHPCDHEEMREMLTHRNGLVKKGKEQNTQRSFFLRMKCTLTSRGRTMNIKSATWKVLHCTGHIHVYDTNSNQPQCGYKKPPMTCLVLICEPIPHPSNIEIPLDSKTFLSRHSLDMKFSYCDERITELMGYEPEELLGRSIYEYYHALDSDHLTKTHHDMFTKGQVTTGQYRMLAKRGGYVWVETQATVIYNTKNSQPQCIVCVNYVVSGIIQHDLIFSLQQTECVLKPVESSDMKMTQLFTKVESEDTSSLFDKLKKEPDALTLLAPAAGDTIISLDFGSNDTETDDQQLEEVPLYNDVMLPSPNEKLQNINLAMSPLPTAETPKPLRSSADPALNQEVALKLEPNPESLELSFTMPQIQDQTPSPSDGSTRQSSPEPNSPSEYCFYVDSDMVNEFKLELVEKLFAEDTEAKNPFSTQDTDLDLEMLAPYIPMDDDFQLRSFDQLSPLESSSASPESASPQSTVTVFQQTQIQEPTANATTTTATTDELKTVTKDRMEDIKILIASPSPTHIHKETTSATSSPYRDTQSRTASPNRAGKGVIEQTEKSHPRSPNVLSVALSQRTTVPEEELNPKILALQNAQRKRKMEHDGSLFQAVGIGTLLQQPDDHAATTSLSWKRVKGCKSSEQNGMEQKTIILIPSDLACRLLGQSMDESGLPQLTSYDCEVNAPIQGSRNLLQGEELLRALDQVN
Sequence of Hepatocyte nuclear factor 6 (Homo sapiens) (Q9UBC0 whole entry, looked up, the tested form may be a part): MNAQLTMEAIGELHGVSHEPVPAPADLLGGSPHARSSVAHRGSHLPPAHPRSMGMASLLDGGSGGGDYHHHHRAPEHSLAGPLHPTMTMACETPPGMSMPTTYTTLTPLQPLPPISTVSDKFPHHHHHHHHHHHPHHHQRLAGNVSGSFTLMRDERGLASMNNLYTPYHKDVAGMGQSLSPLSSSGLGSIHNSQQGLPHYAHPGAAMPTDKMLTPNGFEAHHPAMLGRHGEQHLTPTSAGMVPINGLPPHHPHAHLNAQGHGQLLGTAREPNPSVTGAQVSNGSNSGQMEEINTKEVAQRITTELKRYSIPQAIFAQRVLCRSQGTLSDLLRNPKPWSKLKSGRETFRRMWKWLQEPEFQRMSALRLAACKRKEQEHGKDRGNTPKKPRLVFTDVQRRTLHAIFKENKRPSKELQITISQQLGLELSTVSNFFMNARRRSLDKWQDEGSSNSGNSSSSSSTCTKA
Sequence of Bile acid receptor (Homo sapiens) (Q96RI1 whole entry, looked up): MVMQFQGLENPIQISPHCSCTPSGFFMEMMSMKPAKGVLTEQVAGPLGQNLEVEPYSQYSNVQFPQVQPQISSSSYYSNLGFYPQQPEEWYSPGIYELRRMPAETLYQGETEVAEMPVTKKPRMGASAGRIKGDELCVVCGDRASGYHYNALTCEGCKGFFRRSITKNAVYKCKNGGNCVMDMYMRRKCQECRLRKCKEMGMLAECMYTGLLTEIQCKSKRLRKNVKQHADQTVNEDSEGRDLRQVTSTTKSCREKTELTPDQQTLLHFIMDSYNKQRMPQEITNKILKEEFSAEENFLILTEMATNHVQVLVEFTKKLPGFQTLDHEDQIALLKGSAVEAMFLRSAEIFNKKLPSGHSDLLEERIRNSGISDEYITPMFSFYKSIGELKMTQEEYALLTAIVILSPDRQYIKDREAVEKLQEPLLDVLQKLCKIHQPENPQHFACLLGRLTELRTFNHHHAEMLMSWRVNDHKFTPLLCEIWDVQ
Sequence of Signal transducer and activator of transcription 3 (Homo sapiens) (P40763 whole entry, looked up): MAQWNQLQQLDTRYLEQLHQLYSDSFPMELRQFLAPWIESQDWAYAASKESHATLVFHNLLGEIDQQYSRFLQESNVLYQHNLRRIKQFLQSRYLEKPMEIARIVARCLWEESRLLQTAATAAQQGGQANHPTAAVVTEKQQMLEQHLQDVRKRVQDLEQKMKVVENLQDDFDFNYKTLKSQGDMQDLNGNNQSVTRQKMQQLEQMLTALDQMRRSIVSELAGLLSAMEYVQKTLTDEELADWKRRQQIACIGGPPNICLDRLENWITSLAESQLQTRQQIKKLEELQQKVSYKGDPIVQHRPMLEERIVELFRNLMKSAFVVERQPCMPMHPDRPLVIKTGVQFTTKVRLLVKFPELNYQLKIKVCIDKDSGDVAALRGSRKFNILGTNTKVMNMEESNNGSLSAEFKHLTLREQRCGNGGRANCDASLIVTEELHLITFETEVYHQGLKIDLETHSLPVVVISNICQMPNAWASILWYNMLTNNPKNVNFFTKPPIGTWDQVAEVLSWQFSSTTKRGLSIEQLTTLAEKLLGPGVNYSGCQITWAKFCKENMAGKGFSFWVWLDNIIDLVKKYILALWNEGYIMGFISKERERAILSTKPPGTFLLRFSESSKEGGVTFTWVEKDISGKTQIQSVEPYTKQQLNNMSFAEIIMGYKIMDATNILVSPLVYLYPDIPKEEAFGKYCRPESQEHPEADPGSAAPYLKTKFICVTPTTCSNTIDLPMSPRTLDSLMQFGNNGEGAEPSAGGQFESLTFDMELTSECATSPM
Sequence of Heat shock factor protein 1 (Homo sapiens) (Q00613 whole entry, looked up): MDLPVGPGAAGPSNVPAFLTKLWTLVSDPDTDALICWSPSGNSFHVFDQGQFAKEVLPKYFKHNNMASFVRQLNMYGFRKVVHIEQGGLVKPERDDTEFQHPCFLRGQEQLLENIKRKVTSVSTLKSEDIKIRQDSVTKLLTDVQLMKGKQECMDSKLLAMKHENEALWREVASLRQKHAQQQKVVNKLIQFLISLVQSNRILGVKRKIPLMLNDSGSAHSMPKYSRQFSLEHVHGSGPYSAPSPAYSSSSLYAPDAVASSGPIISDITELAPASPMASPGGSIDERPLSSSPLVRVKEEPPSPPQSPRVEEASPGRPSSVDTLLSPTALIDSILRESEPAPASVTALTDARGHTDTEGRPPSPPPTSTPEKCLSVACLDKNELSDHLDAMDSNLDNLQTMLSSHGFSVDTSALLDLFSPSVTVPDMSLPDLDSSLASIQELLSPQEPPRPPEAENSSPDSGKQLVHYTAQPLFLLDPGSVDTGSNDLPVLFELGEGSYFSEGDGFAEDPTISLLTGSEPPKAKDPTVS
Sequence of Paired box protein Pax-6 (Homo sapiens) (P26367 whole entry, looked up): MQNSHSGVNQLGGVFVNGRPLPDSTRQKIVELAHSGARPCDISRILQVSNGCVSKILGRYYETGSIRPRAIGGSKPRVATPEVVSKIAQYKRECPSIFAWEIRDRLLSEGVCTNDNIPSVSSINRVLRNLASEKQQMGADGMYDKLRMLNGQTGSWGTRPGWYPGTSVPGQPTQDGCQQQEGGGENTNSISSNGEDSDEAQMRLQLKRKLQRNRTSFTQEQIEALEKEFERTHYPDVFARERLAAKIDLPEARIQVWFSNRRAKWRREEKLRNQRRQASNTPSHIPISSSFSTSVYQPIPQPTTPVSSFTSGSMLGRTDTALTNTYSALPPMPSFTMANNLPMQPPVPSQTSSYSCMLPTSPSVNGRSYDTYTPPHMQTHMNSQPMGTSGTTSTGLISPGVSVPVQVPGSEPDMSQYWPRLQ

As to `O=c1cc[nH]c(=S)[nH]1`, the result in test [1], in [2], in test [3], in test [4], in test [5] and in test [6] was inactive. Moreover, the compound was called inactive in [7], in test [8], in test [9], in [10], in test [11] and in test [12]. Further, the compound was called inactive in [13], in test [14], in [15], in test [16], in test [17] and in test [18]. In addition, the outcome in [19] was inactive.

`Cc1ccc(OC(=O)CC(C)C)cc1`: the compound was called inactive in test [1], in test [2], in test [3], in test [4], in test [5] and in test [6]. For the same compound, the result in test [7], in test [8], in test [9], in test [10], in test [11] and in test [20] was inactive. In addition, the outcome in test [13], in [14], in [15], in test [16], in test [17] and in test [18] was inactive. In test [19], the outcome was inactive.

One may read the AC50 as the midpoint of the concentration-response curve, whichever way the signal moves. For the compound `CCCCCCCC[N+](C)(CCCCCCCC)CCCCCCCC`, the result in test [1], in test [2], in [3], in test [4], in test [5] and in test [7] was inactive. In addition, the result in test [8], in test [10], in test [11], in test [20], in test [13] and in [14] was inactive. Moreover, the result in test [15], in test [16], in [17], in [18] and in test [19] was inactive. Further, the values for the AC50 in test [6] and in test [9] were 0.753 nM (active) and 2150 nM (active), respectively.
